Data on 40 compounds can be found in ChEMBL document CHEMBL3433997, “St. Jude Leishmania screening dataset” (2016).

One assay deals with Solute carrier family 2, facilitated glucose transporter member 1 (Homo sapiens) (UniProt P11166). Nature of the assay: ST_JUDE_LEISH: Cytotoxicity at 2uM final concentration against transgenic Leishmania Mexicana promastigotes LmGLUT1 that are glucose transport deficient and complemented with the human glucose transporter GLUT1. Activity is measured by DNA content using SYBR green in vitro. Format: functional.
Sequence of Solute carrier family 2, facilitated glucose transporter member 1 (Homo sapiens) (P11166 whole entry): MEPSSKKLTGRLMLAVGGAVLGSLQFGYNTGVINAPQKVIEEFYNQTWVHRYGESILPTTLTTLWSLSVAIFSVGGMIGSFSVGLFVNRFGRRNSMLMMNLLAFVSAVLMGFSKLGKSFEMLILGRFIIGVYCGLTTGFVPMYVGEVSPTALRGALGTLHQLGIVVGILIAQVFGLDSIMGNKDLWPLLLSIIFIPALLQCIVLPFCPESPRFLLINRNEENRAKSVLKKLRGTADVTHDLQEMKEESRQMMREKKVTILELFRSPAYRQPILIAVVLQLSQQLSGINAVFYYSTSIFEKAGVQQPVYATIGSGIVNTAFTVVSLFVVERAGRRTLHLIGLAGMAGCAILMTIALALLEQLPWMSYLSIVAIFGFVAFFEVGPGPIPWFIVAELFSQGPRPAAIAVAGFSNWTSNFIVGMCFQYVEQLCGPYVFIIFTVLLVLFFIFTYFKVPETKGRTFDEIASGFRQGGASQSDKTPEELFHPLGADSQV
With `COc1cc(C=NNc2cc(C)nc3c(OC)cccc23)cc(OC)c1OC`, the inhibition is 7.21%. Same read-out and setting: as for `O=C(Nc1ccc(OC(F)(F)F)cc1)NC1CCN(c2ccnc3ccccc23)CC1`, the figure is 6.11%. On to `COc1ccc2oc(=O)c(C#N)c(O)c2c1`, for which the inhibition is -0.47%.

`CN1CCCC(CN2CCN(Cc3ccc(-c4ccc(-c5nc6ccccc6[nH]5)cc4)cc3)CC2)C1` (stereo not given): the inhibition came out at 13%. Still for that read-out and setting: in the case of `CC(O)C1CCCCN1C(=O)c1ccc(-c2ccc(-c3nc4ccccc4[nH]3)s2)cc1` (stereo not given) it was -1.19%; in that of `Fc1ccc(-c2cncc(-c3ccc(F)cc3)n2)cc1`, 9.28%; in that of `CN1CCC(Oc2cc(CN3CC[C@H](NC(=O)c4ccc(Cl)c(Cl)c4)C3)ccc2I)C1` (stereo not given in full), -0.57%. Same read-out and setting: as for `COc1ccc(COc2c(OC)cc(Cc3cnc(N)nc3N)cc2OC)cc1`, the figure is 5.65%; as for `C=CCOC(=O)N1CCC(CNCc2cccc(-c3cccc(-c4nc5cccc(C)c5[nH]4)c3)c2)C1` (stereo not given), 3.47%; as for `Cc1cnc2ccc(NS(=O)(=O)c3ccc4c(Cl)cccc4c3)cc2c1N1CCNCC1`, 1.16%. Same read-out and setting: as for `O=C(NCc1ccco1)c1ccc(S(=O)(=O)c2ccc(Cl)cc2)cc1`, the figure is 0.13%; as for `O=C(/C=C/c1ccc(Cl)c(Cl)c1)NCCCCCN1CC[C@H](NC(=O)/C=C/c2ccccc2)C1`, 0.76%. Regarding `Cc1ccc(Nc2nccc(NCC(O)c3cccc(C)c3)n2)cc1` (stereo not given), the inhibition was 5.47%. Still for that read-out and setting: as for `Cc1cccc2nc(-c3cccc(-c4ccc(C(=O)NCc5nccn5C)cc4)c3)[nH]c12`, the figure is 1.94%; as for `CN(Cc1ccccc1)C(=O)CCNS(=O)(=O)c1cc(Br)cnc1N`, 2.6%; as for `COc1ccccc1C1CCN(C2CCC(NC(=O)/C=C/c3ccc(C(F)(F)F)cc3)CC2)CC1` (stereo not given), 1.41%. Still for that read-out and setting: in the case of `CC(C)NCc1ccc(-c2cccc(-c3nc4ccccc4[nH]3)c2)cc1` it was 13.3%; in that of `CN1CCC(NCc2ccc(-c3ccc(S(=O)(=O)NC4CCC4)s3)cc2)CC1`, 3.46%.

Consider `OC1=C2C(=Nc3ccccc3SC2c2ccccc2)c2ccccc21` (stereo not given), for which the inhibition was 4.3%. The same measure, in the same setting: in the case of `COc1cc2nc(N3CC(C)N(C(=O)Cc4ccc(-c5ccccc5)cc4)C(C)C3)nc(N)c2cc1OC` (stereo not given) it was 6.24%. As for `COc1cc2s/c(=N\C(=O)c3cccc([N+](=O)[O-])c3)n(C)c2cc1OC`, the inhibition worked out at 9.71%. Same read-out and setting: as for `Cc1cc(-c2cnc(N)c(-c3ccc(N4CCN(C)CC4)nc3)c2)cc(C)c1O`, the figure is 1.2%; as for `O=C(Nc1ccccc1)N(Cc1ccc(-c2cccc(CNC3CCCC3)c2)cc1)C1CCN(Cc2ccccc2)CC1`, 0.97%; as for `COc1ccc(C2C(C(=O)Nc3ccc(C)cc3Br)c3ccccc3C(=O)N2C)cc1` (stereo not given), 3.32%. Still for that read-out and setting: in the case of `CC(C)c1ccc(CN2CCCCC(NC(=O)c3cc(-c4ccccc4F)cs3)C2)cc1` (stereo not given) it was 8.71%.

The target in another assay is Hexose transporter 1 (Plasmodium falciparum) (UniProt O97467). The experiment in a line: ST_JUDE_LEISH: Cytotoxicity at 2uM final concentration against transgenic Leishmania Mexicana promastigotes LmPfHT that are glucose transport deficient and complemented with the Plasmodium falciparum hexose transporter. Activity is measured by DNA content using SYBR green in vitro. Format: functional.
Consider `CCOc1ccc(N2C(N)=NC(N)=NC2(C)C)cc1`, for which the inhibition was 3.86%.

Consider `Cc1nc(C)n(CC(=O)Nc2cccc(-c3cccc(-c4nc5cc(C(F)(F)F)ccc5[nH]4)c3)c2)n1`, for which the inhibition turned out to be 9.76%.

For `CN(C)CCCNc1ncnc2c1[nH]c1ccc(Br)cc12`, the inhibition came out at 2.41%.

Turning to `NS(=O)(=O)c1cccc(Nc2nc(N[C@@H]3CCNC3)nc3cc[nH]c(=O)c23)c1`, the inhibition worked out at 2.08%. Still for that read-out and setting: in the case of `N#Cc1ccc(-c2ccc(C(=O)Nc3ccc4c(c3)CCN(C3CCC3)CC4)nc2)cc1` it was 3.06%.

Consider `Cc1csc(-c2nonc2NC(=O)COc2ccccc2C(C)C)n1`, for which the inhibition was -1.84%. `CCO[C@H]1CN[C@H](C#Cc2cc3c(Nc4ccc(OCc5cccc(F)c5)c(Cl)c4)ncnc3s2)C1`: the inhibition is 3.65%. Still for that read-out and setting: as for `O=C(Cn1c(SCc2cccc(F)c2F)cc(=O)c2ccccc21)N(Cc1ccc(-c2ccc(C(F)(F)F)cc2)cc1)C1CCN(CCO)CC1`, the figure is -0.44%; as for `CN(C(=O)c1nn(-c2ccccn2)c2nccc(-c3cccs3)c12)C1CCCCC1`, 5.58%; as for `CC(Nc1nc(Nc2ccc(F)cc2)nc(SCC(N)=O)n1)c1ccccc1` (stereo not given), 1.3%.

`CC(C)c1sc(N2CCN(C)CC2)nc1C(=O)Nc1ccc(F)cc1C(F)(F)F`: the inhibition came to 6.04%. Same read-out and setting: in the case of `Cc1cnc(Nc2ccccc2)nc1N[C@@H](CCCN)C(=O)Nc1ccccc1` it was -0.2%. For the compound `CC(C)(C)NS(=O)(=O)c1cc(C(=O)N2CCC(CCN3CCC(O)(c4cccc(C(F)(F)F)c4)CC3)(c3cccc(F)c3)CC2)c(Cl)cc1F`, the inhibition stood at 1.52%. `O=C(Nc1ccc(Cl)c(Cl)c1)N1CCC(NCc2cccc([N+](=O)[O-])c2)CC1`: the inhibition turned out to be 1.1%. With `COc1cccc(C=NN=c2cc(C)[nH]c3ccccc23)c1`, the inhibition is 3.07%. On to `COc1cc(C=NNc2cc(C)nc3c(OC)cccc23)cc(OC)c1OC`, for which the inhibition was 3.3%.

For the compound `O=C(Nc1ccc(OC(F)(F)F)cc1)NC1CCN(c2ccnc3ccccc23)CC1`, the inhibition stood at 5.45%. Regarding `COc1ccc2oc(=O)c(C#N)c(O)c2c1`, the inhibition is -0.32%. Still for that read-out and setting: in the case of `CN1CCCC(CN2CCN(Cc3ccc(-c4ccc(-c5nc6ccccc6[nH]5)cc4)cc3)CC2)C1` (stereo not given) it was 15.9%. Turning to `CC(O)C1CCCCN1C(=O)c1ccc(-c2ccc(-c3nc4ccccc4[nH]3)s2)cc1` (stereo not given), the inhibition is -3.15%. On the same count and under the same terms, in the case of `Fc1ccc(-c2cncc(-c3ccc(F)cc3)n2)cc1` it was 6.64%.

Regarding `CN1CCC(Oc2cc(CN3CC[C@H](NC(=O)c4ccc(Cl)c(Cl)c4)C3)ccc2I)C1` (stereo not given in full), the inhibition is 0.84%. On the same count and under the same terms, in the case of `COc1ccc(COc2c(OC)cc(Cc3cnc(N)nc3N)cc2OC)cc1` it was 5.76%. With `C=CCOC(=O)N1CCC(CNCc2cccc(-c3cccc(-c4nc5cccc(C)c5[nH]4)c3)c2)C1` (stereo not given), the inhibition is 1.88%.

Take `Cc1cnc2ccc(NS(=O)(=O)c3ccc4c(Cl)cccc4c3)cc2c1N1CCNCC1`: the inhibition was determined as 1.37%. With `O=C(NCc1ccco1)c1ccc(S(=O)(=O)c2ccc(Cl)cc2)cc1`, the inhibition was found to be 1.22%. The same measure, in the same setting: as for `O=C(/C=C/c1ccc(Cl)c(Cl)c1)NCCCCCN1CC[C@H](NC(=O)/C=C/c2ccccc2)C1`, the figure is 0.86%. Same read-out and setting: as for `Cc1ccc(Nc2nccc(NCC(O)c3cccc(C)c3)n2)cc1` (stereo not given), the figure is 4.73%. On the same count and under the same terms, as for `Cc1cccc2nc(-c3cccc(-c4ccc(C(=O)NCc5nccn5C)cc4)c3)[nH]c12`, the figure is 3.7%; as for `CN(Cc1ccccc1)C(=O)CCNS(=O)(=O)c1cc(Br)cnc1N`, 3.87%; as for `COc1ccccc1C1CCN(C2CCC(NC(=O)/C=C/c3ccc(C(F)(F)F)cc3)CC2)CC1` (stereo not given), 2.17%. For the compound `CC(C)NCc1ccc(-c2cccc(-c3nc4ccccc4[nH]3)c2)cc1`, the inhibition amounted to 11.8%. On the same count and under the same terms, as for `CN1CCC(NCc2ccc(-c3ccc(S(=O)(=O)NC4CCC4)s3)cc2)CC1`, the figure is 1.25%; as for `OC1=C2C(=Nc3ccccc3SC2c2ccccc2)c2ccccc21` (stereo not given), 5.31%. For `COc1cc2nc(N3CC(C)N(C(=O)Cc4ccc(-c5ccccc5)cc4)C(C)C3)nc(N)c2cc1OC` (stereo not given), the inhibition worked out at 5.22%.

For the compound `COc1cc2s/c(=N\C(=O)c3cccc([N+](=O)[O-])c3)n(C)c2cc1OC`, the inhibition worked out at 10.7%. For the compound `Cc1cc(-c2cnc(N)c(-c3ccc(N4CCN(C)CC4)nc3)c2)cc(C)c1O`, the inhibition was determined as 0.69%.

In the case of `O=C(Nc1ccccc1)N(Cc1ccc(-c2cccc(CNC3CCCC3)c2)cc1)C1CCN(Cc2ccccc2)CC1`, the inhibition was found to be 1.4%.

In the case of `COc1ccc(C2C(C(=O)Nc3ccc(C)cc3Br)c3ccccc3C(=O)N2C)cc1` (stereo not given), the inhibition worked out at 2.08%. The same measure, in the same setting: as for `CC(C)c1ccc(CN2CCCCC(NC(=O)c3cc(-c4ccccc4F)cs3)C2)cc1` (stereo not given), the figure is 8.1%.

In general, inhibition refers to the drop in the measured response relative to a control, in per cent.
